These results are taken from PubChem BioAssay.

The structures appear in SMILES notation. Where “and” joins values, the source holds several entries; their conditions need not be identical. Identical values can stand only once. Calls of active or inactive are those of the source.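 The calls were made as follows, unless noted: active = thallium flux through the channel raised or lowered by more than 3 SD from vehicle-only wells, actives on both sides; inactive = the rest.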

The nature of assay [1]: liver-stage malaria parasite growth inhibition, primary screen, cell-based, HepG2, luciferase luminescence, HepG2 viability (AID 624349; in the data active = parasite load remaining mostly below about 12%, no sharp cut-off; inactive = mostly above about 10%;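 also: 100% = mean of DMSO negative control wells on the same plate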). The settings on record: P. berghei liver stage in HepG2, luciferase luminescence, concentration not given here; parasite load remaining: stronger effect = lower value; viability: measured here: HepG2 viability without parasites.
A short description of assay [2]: Cy5 fluorescence interference with SSB-bound oligo, artefact control for HCV NS3 helicase inhibitor project, biochemical, NIH Clinical Collection, E. coli SSB (AID 743268; call rule not given here).
Assay [3] relates to Hepatitis C virus NS3 helicase. In words: HCV NS3 helicase inhibitors, primary screen, biochemical, fluorescence polarization, NIH Clinical Collection (AID 743270; call rule not given here). The settings on record: NS3 helicase binding to Cy5-dT15 DNA, stronger effect = higher value, concentration not given here. (In general: In fluorescence polarisation assays a small probe gives low polarisation when free and higher when bound to something large.)

Assay [4] deals with Single-stranded DNA-binding protein (Escherichia coli (strain K12)) (UniProt P0AGE0). In words: E. coli SSB displacement from DNA, counter-screen for HCV NS3 helicase inhibitor project, biochemical, fluorescence polarization, NIH Clinical Collection (AID 743271; in the data active = inhibition above about 28%). The settings on record: stronger effect = higher value, concentration not given here. (The purpose of a counterscreen is to sort out artefacts and off-target activity.)

Assay [5] in a line: fluorescence interference in NS3h assay format, artefact control for HCV NS3 helicase inhibitor project, biochemical, NIH Clinical Collection (AID 743272; call rule not given here;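 also: HCV NS3 helicase with a Cy5 labelled single stranded DNA probe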). The settings on record: fluorescence interference counterscreen, stronger effect = lower value.
Assay [6] is described as follows: modulation of C. elegans fzo-1 (AID 1259413; call rule not given here;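 also: fzo-1 mutant C. elegans worms in liquid wells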). The settings on record: C. elegans fzo-1 modulator screen, mean read-out; stronger effect = higher value.
The nature of assay [7]: sensitizers of A549 cells to miR-34 induction, primary screen, imaging, A549 dox-inducible miR-34, nuclei and caspase counts (AID 1347080;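 active = compounds whose cell count with miR-34 switched on is under 0.7 times the count with it off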). The settings on record: A549 miR-34 inducible, Hoechst nuclei count, 48 h.
Assay [8] can be described thus: survival rescue of mitochondrial mutant cells in low glucose, primary screen, MELAS cybrids, Rieske KO mouse fibroblasts, CellTiter-Glo (AID 1508586;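 active = mean z-score across replicates of 1.96 or higher in either the MELAS or the Rieske mutant cell line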;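 also: z relative to plate mean and SD of compound and empty wells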).
Assay [9] is described as follows: viability rescue of complex I mutant cybrids, primary screen, cell-based, galactose medium, ATP luminescence (AID 1645843;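 active = z-score of at least 1.8 in each of two replicates, scored against plate mean and spread of sample wells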;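 also: positive z means more ATP and so rescue of galactose-driven cybrid death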). The settings on record: complex I mutant cybrid cells, 72 h, stronger effect = higher value.
The test system of another assay is F380Y. In words: modulators of BK channel variants, profiling panel, selectivity assay, cell-based, U2OS BacMam, thallium flux, beta subunits (AID 1259406).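 Also: initial slope of Thallos dye fluorescence rise after thallium is added; log ratio against the mean of 0.3% DMSO vehicle wells on the same plate.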 The settings on record: at 30 µM.
For the next assay, the system named is F380Y/beta1. Described as above. The settings on record: at 30 µM.
The test system of the next assay is F380Y/beta2Delta. The description is as above. The settings on record: at 30 µM.
The next assay concerns F380Y/beta4. The assay is described as above. The settings on record: at 30 µM.
The target of assay [10] is Calcium-activated potassium channel subunit alpha-1 (Homo sapiens) + Leucine-rich repeat-containing protein 26 (Homo sapiens) (UniProt Q12791+Q2I0M4). The assay is described as above. The settings on record: F380Y/Slo1WT/gamma1, at 30 µM.
A further assay concerns R275C. Described as above. The settings on record: at 30 µM.
For the next assay, the system named is R275C/beta1. The assay is described as above. The settings on record: at 30 µM.
A further assay concerns R275C/beta2Delta. Described as above. The settings on record: at 30 µM.
In a further assay the test system is R275C/beta4. Described as above. The settings on record: at 30 µM.
A further assay concerns R275C/Slo1WT/beta2. The assay is described as above. The settings on record: at 30 µM.
Where [11] appears, read: stronger effect = lower value, cell number ratio, induced over uninduced.
Where [12] appears, read: measured here: relative caspase fold change +Dox/-Dox.
Setting [13] is: measured here: total cells with miR-34 induction, stronger effect = lower value.
Where [14] appears, read: measured here: total cells without miR-34 induction.
Setting [15] is: MELAS cybrid survival, CellTiter-Glo 48 h, stronger effect = higher value.
Where [16] appears, read: Rieske KO mouse fibroblast survival, CellTiter-Glo 72 h.

Sequence of Calcium-activated potassium channel subunit alpha-1 (Homo sapiens) + Leucine-rich repeat-containing protein 26 (Homo sapiens) (Q2I0M4 whole entry, looked up, one chain of several): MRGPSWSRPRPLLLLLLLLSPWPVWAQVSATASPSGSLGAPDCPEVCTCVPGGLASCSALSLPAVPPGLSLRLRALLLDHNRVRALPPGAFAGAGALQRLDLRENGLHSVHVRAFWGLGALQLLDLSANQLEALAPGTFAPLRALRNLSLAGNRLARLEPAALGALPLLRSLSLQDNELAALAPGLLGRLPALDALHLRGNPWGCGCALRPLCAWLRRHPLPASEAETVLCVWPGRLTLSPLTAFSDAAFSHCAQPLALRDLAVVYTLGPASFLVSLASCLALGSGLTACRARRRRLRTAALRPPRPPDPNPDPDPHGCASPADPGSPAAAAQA

As usually defined, the viability is a read-out of living cells in per cent, often relative to untreated cells. Usually inhibition stands for the change of the read-out against control, counted positive when it falls. Take `CN(C)CCc1c[nH]c2ccc(Cn3cncn3)cc12`: the parasite load remaining in assay [1] was 45% (inactive) and 103% (inactive). Moreover, the viability in assay [1] was 99.5% and 78.1%. In addition, the fluorescence ratio in [2] is 1.13 (inactive); in assay [5], 0.91 (inactive). Besides, the inhibition is 0.4% (inactive) in [3] and 5.29% (inactive) in [4]. Further, the mean signal in assay [6] is 236 (inactive). The fold change in assay [7] (setting [11]) was 0.991 (inactive) and 0.886 (inactive) and 0.916 (inactive); in assay [7] (setting [12]) it was 1.31 and 0.982 and 5.76. Besides, the cell count is 7610 and 7730 and 12300 in assay [7] (setting [13]); 7680 and 8720 and 13400 in assay [7] (setting [14]). Further, the z-score in assay [8] (setting [15]) is -0.276 (inactive) and 0.545 (inactive); in assay [8] (setting [16]), 0.697 and -0.263; in [9], 0.12 (inactive). The log fold change Tl+ flux is -0.0521 (inactive) with F380Y; -0.0483 (inactive) in the assay on F380Y/beta1; 0 (inactive) in the assay on F380Y/beta2Delta; 0.0107 (inactive) in the assay with F380Y/beta4; 0.0357 (inactive) in assay [10]; -0.121 (active) with R275C. Besides, the log fold change Tl+ flux in the assay with R275C/beta1 is -0.00809 (inactive); with R275C/beta2Delta, -0.0421 (inactive); in the assay on R275C/beta4, 0.00222 (inactive); in the assay on R275C/Slo1WT/beta2 it was 0.0127 (inactive).

In the case of `CN/C(=C\[N+](=O)[O-])NCCSCc1csc(CN(C)C)n1`, the parasite load remaining in assay [1] was 44.5% (inactive) and 113% (inactive). Moreover, the viability in assay [1] was 104% and 78.4%. Further, the fluorescence ratio is 1.02 (inactive) in assay [2] and 0.97 (inactive) in assay [5]. The inhibition is 1.19% (inactive) in assay [3] and -0.1% (inactive) in assay [4]. Moreover, the mean signal in [6] is 274 (inactive). For the same compound, the fold change in assay [7] (setting [11]) was 0.871 (inactive); in assay [7] (setting [12]) it was 5.48. For the same compound, the cell count is 11400 in [7] (setting [13]) and 13100 in assay [7] (setting [14]). The log fold change Tl+ flux with F380Y was 0.0132 (inactive); in the assay with F380Y/beta1, -0.0313 (inactive); in the assay on F380Y/beta2Delta, 0.0292 (inactive); in the assay on F380Y/beta4, 0.0177 (inactive); in assay [10] it was -0.0126 (inactive); in the assay with R275C it was 0.0141 (inactive). For the same compound, the log fold change Tl+ flux in the assay with R275C/beta1 is -0.02 (inactive); in the assay with R275C/beta2Delta, -0.0114 (inactive); in the assay on R275C/beta4, -0.00775 (inactive); in the assay on R275C/Slo1WT/beta2 it was 0.0359 (inactive).

`CN1[C@@H]2CCC[C@H]1CC(NC(=O)c1nn(C)c3ccccc13)C2` (stereo partly specified): in [6], the mean signal was 239 (inactive). Also, the results for the fold change in assay [7] (setting [11]) and in [7] (setting [12]) were 0.964 (inactive) and 1.59, respectively. The cell count in [7] (setting [13]) amounted to 10200; in assay [7] (setting [14]) it was 10600. Further, the z-score in assay [8] (setting [15]) is 0.342 (inactive) and -0.62 (inactive); in [8] (setting [16]), 0.00777 and -1.31; in assay [9] it was 0.01 (inactive). The log fold change Tl+ flux in the assay on F380Y was 0.0826 (inactive); in the assay on F380Y/beta1, 0.016 (inactive); in the assay on F380Y/beta2Delta, 0.036 (inactive); in the assay on F380Y/beta4, 0.0312 (inactive); in assay [10], 0.00528 (inactive); in the assay on R275C, -0.0264 (inactive). The log fold change Tl+ flux in the assay on R275C/beta1 is 0.0105 (inactive); in the assay on R275C/beta2Delta, 0.0242 (inactive); with R275C/beta4, 0.0148 (inactive); with R275C/Slo1WT/beta2, 0.0272 (inactive).

In the case of `CCCCN1CCCC1CNC(=O)c1cc(C#N)c2ccccc2c1OC` (stereo unspecified), the parasite load remaining in [1] was 35.8% (inactive). The viability in assay [1] is 66.3%. Also, the fluorescence ratio in assay [2] was 0.93 (inactive); in [5], 0.91 (inactive). The inhibition is -0.22% (inactive) in assay [3] and 2.76% (inactive) in [4]. Moreover, the mean signal in assay [6] was 308 (inactive). Besides, the fold change in assay [7] (setting [11]) is 0.818 (inactive) and 0.935 (inactive); in assay [7] (setting [12]), 0.846 and 1.44. Besides, the cell count in assay [7] (setting [13]) is 8480 and 8490; in assay [7] (setting [14]), 10400 and 9080. Moreover, the z-score in assay [9] is -0.605 (inactive) and -0.3 (inactive). Also, the log fold change Tl+ flux in the assay on F380Y is -0.12 (active); in the assay with F380Y/beta1, -0.109 (active); in the assay with F380Y/beta2Delta, -0.243 (active); with F380Y/beta4 it was -0.221 (active); in assay [10], -0.0355 (inactive); with R275C, -0.0841 (inactive). The log fold change Tl+ flux with R275C/beta1 is -0.0222 (inactive); in the assay on R275C/beta2Delta it was -0.085 (inactive); with R275C/beta4, -0.0283 (inactive); in the assay with R275C/Slo1WT/beta2, -0.00509 (inactive).

For the compound `NCC(O)c1ccc(O)c(O)c1` (stereo unspecified), the parasite load remaining in assay [1] was 46.6% (inactive). The viability in [1] stood at 90.4%. The fluorescence ratio is 1.02 (inactive) in assay [2] and 0.99 (inactive) in assay [5]. The inhibition was -2.27% (inactive) in [3] and 0.29% (inactive) in assay [4]. In [6], the mean signal was 234 (inactive). Further, the fold change in [7] (setting [11]) is 1.01 (inactive) and 0.975 (inactive); in assay [7] (setting [12]), 1.64 and 1.95. Besides, the cell count in assay [7] (setting [13]) is 10900 and 7940; in assay [7] (setting [14]) it was 10800 and 8140. For the same compound, in [9], the z-score was -1.48 (inactive) and -0.825 (inactive). The log fold change Tl+ flux was -0.00325 (inactive) with F380Y; 0.00151 (inactive) with F380Y/beta1; -0.00353 (inactive) in the assay on F380Y/beta2Delta; 0.0254 (inactive) in the assay with F380Y/beta4; 0.0514 (inactive) in [10]; 0.0185 (inactive) with R275C. Moreover, the log fold change Tl+ flux was 0.035 (inactive) in the assay on R275C/beta1, -0.0293 (inactive) in the assay with R275C/beta2Delta, 0.0502 (inactive) in the assay with R275C/beta4 and 0.093 (inactive) in the assay on R275C/Slo1WT/beta2.

Regarding `C[C@@H](c1ncncc1F)[C@](O)(Cn1cncn1)c1ccc(F)cc1F`, the parasite load remaining in assay [1] is 100% (inactive). For the same compound, the viability in assay [1] is 75.1%. Further, the fluorescence ratio in assay [2] is 1.03 (inactive); in [5], 1.02 (inactive). The inhibition in assay [3] is 3.56% (inactive); in assay [4], -6.26% (inactive). Besides, the mean signal in [6] was 264 (inactive). Moreover, the values for the fold change in assay [7] (setting [11]) and in assay [7] (setting [12]) were 0.997 (inactive) and 2.46, respectively. Besides, the cell count turned out to be 9140 in assay [7] (setting [13]) and 9170 in [7] (setting [14]). For the same compound, the z-score is 0.391 (inactive) in assay [8] (setting [15]), -0.0394 in assay [8] (setting [16]) and 0.365 (inactive) in [9]. The log fold change Tl+ flux in the assay on F380Y is 0.0491 (inactive); in the assay with F380Y/beta1, -0.0167 (inactive); in the assay with F380Y/beta2Delta, 0.0265 (inactive); in the assay on F380Y/beta4 it was 0.000651 (inactive); in assay [10], 0.106 (active); in the assay on R275C, -0.0159 (inactive). For the same compound, the log fold change Tl+ flux with R275C/beta1 is 0.036 (inactive); in the assay with R275C/beta2Delta, 0.0278 (inactive); in the assay with R275C/beta4, -0.0222 (inactive); with R275C/Slo1WT/beta2, -0.0193 (inactive).
